The text below walks through data of the supplement of paper PMC10338343.

± gives the standard deviation. A value given as a limit tells only on which side of the number the result lay.

The subject of the first assay is MILI (PIWIL2) piRISC loaded with L1MC piRNA (26 nt). Nature of the assay: pre-steady-state target cleavage rate (min^-1); guide: L1MC piRNA 5'p-UAACUAAAUACUAUGCAAGCUGUAGG; MIWI and MILI are mouse PIWI proteins and EfPiwi is from a freshwater sponge; tags in brackets are library labels; higher = faster piRNA-guided slicing of the target. The following applies: auxiliary factor: 500 nM mouse GTSF1. In outline:
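The pre-steady-state cleavage rate came from a burst-and-steady-state fit to pooled data from three Cleave-'n-Seq trials, in which uncleaved targets were sequenced and normalised to depth and to weakly complementary targets. Each reaction held 0.1 nM transcribed, DNA-blocked target RNA library and 1 nM active affinity-purified piRISC carrying one synthetic guide, with or without 500 nM GTSF1 partner protein, in HEPES–potassium acetate buffer at 33 °C for 0–8 or 0–960 min. k3 was capped at 0.0001 min^-1.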
In the case of UCCUGGAUCAGCUUGCAUAGUAUUUUGAUA, the “pre-steady-state target cleavage rate” value worked out at 0.0355 ± 0.013.
As for UCCUCCUACAGCUUGCAUACUAUUUAGAAA, the “pre-steady-state target cleavage rate” value was found to be 0.136 ± 0.043.
UCCUGGAUCAGCUUGCAUACUAUUUUCAAA: the “pre-steady-state target cleavage rate” value was found to be 0.00818 ± 0.004.
Consider UCCUCCUACAGCAACCAUAGUAUUUAGUAA, for which the “pre-steady-state target cleavage rate” value came out at 0.255 ± 0.043.
For the sequence UCCUGGAUGUCCUUGCAUAGAAUAUAGUUA, the “pre-steady-state target cleavage rate” value amounted to 0.00487 ± 0.0038.
Still for that read-out and setting: the same measure for UCCUGGUACAGCUUGCAUAGAAUUUUGUUA: 0.0466 ± 0.016; for UCCUGGAUCAGCUUGCUAUGUAUUUAGUAA: 0.00621 ± 0.0032.
On to UCCUGGUACAGCUUGCAUAGUAUAAACAAA, for which the “pre-steady-state target cleavage rate” value amounted to 0.0195 ± 0.0074.
On to UCCUGGAUCAGCUUGCAUAGUAUUAUGAAA, for which the “pre-steady-state target cleavage rate” value turned out to be 0.0664 ± 0.016.
Same read-out and setting: for UCCUGGAUGUCCUUGCAUAGUAUUUGUUA the value was 0.0123 ± 0.0057; for UCCUGCUACAGCUUGCAUGAGUAUUUAGUUA, 0.0058 ± 0.0041.
In the case of UCCUGGAUGUCGAAGCAUAGUAUUAUAGUUA, the “pre-steady-state target cleavage rate” value was 0.0614 ± 0.014.
For the sequence UCCUGGAACAGCUUGCAUAGUAAAAAGUAA, the “pre-steady-state target cleavage rate” value is 0.076 ± 0.022.
Take UCCUGGAUGUCGAUGCAAAGUAUUAAGUUA: the “pre-steady-state target cleavage rate” value was 0.00433 ± 0.0038.
Consider UCCUGCUACAGGAUGCAUAGUAUUUACAAA, for which the “pre-steady-state target cleavage rate” value was 0.0053 ± 0.0037.
In the case of UCCUGGAACAGCUAGCAUAGAAUUUAGUUA, the “pre-steady-state target cleavage rate” value stood at 0.0486 ± 0.0073.
The same measure, in the same setting: the same measure for UCCUGGUACAGCUUGCAUAGUAUAAUGAAA: 0.0203 ± 0.0077; for UCCUGGUAGUCCUUGCAUAGUAUUUUCAAA: 0.0125 ± 0.0059; for UCCUGGAUCAGCUUGCUAAGUAUUUAGUAA: 0.0344 ± 0.01.
As to UCCUGGAUGUCGAUUCAUAGUAUUUAGUUA, the “pre-steady-state target cleavage rate” value stood at 0.0157 ± 0.0044.
Turning to UCCUGGAUGUCGUUGCAUAGUAUAAUGUUA, the “pre-steady-state target cleavage rate” value turned out to be 0.0201 ± 0.011.
Consider UCCUGGAUGUCCAUGCAUAGUAUUUUGUUA, for which the “pre-steady-state target cleavage rate” value was 0.00776 ± 0.0045.
Turning to UCCUGGUACAGCUUGCAUUGUAUUUACAAA, the “pre-steady-state target cleavage rate” value worked out at 0.0165 ± 0.0077.
Take UCCUGGAUGAGCAAGCAUAGUAUUUAGAAA: the “pre-steady-state target cleavage rate” value turned out to be 0.0674 ± 0.015.
For UCCUGCUACAGCUUGCAUAGUAAAUACAAA, the “pre-steady-state target cleavage rate” value worked out at 0.0117 ± 0.006.
The same measure, in the same setting: the same measure for UCCUGGAUGAGCUUGCAAAGUAUUUACUUA: 0.046 ± 0.014; for UCCUGGAUGAGCUUGCAUAGAAUAUAGUUA: 0.0218 ± 0.0083.
Still for that read-out and setting: for UCCUGGAUGUGCUUGCAUAGUAUUUACUUA the value was 0.0325 ± 0.0094; for UCCUGGAACAGCUUGCAUAGUUUAUAGUUA, 0.029 ± 0.0097; for UCCUGGAUGUCGAAGCAUAGUCUUUAGUUA, 0.0102 ± 0.0051.
As for UCCUCCUACAGCUUGCAUAGUAUAAUCAAA, the “pre-steady-state target cleavage rate” value worked out at 0.122 ± 0.029.
As for UCCUGGAUGUCCUAGCAUAGUAUUUAGAUA, the “pre-steady-state target cleavage rate” value turned out to be 0.0302 ± 0.007.
Turning to UCCUCCUACUCCUUGCAUAGUAUUUUCAAA, the “pre-steady-state target cleavage rate” value stood at 0.0534 ± 0.015.
Still for that read-out and setting: the same measure for UCCUGCUACACCUUGCAUAGAAUUUAGUUA: 0.0952 ± 0.037.

The assay is the same for the next values; noted with them: auxiliary factor: none (no GTSF1).
On to “UCCUGGAUGUCCUUGCAUACAUAAAUCAAA [g12:g19:cont:t1A]”, for which the “pre-steady-state target cleavage rate” value was below 0.0001.
The same measure, in the same setting: for UCCUGGUACAGCUUGCAUACUUUUUAGUUA the value was 0.00598 ± 0.0037.
For UCCUGGAUGUCGAACGUAAGUAAUUUGUUA, the “pre-steady-state target cleavage rate” value is below 0.0001.
UCCUGGAACAGCUUCGAUAGUAUUUACAAA: the “pre-steady-state target cleavage rate” value is below 0.0001.
Take UCCUGGAUGUCGAACGUUAGUAUAUAGUUA: the “pre-steady-state target cleavage rate” value is below 0.0001.
In the case of UCCUGGAUGUCGAACGUUAGCAUUUAGUUA, the “pre-steady-state target cleavage rate” value was below 0.0001.
